# Test results as given in PubChem BioAssay (Tox21).
# Results filed as inconclusive are left out. Activity calls are given as the source filed them. Calls come from the whole dose curve; as a rule, active = well fitted curve in the direction sought with a large enough effect in the signal ratio in the repeat runs (not every such curve was filed as active); inconclusive = weak or mixed curves, or a change in a side signal; inactive = no such curve, though single readings can be large or run the other way; the % refers to the signal ratio.
# Experiment: qHTS assay to identify small molecule agonists of the NFkB signaling pathway (AID 1159509)
# Conditions: NFkB-bla ME-180 cells, beta-lactamase FRET ratio, 5 h; series mostly up to 61 µM; activation: at the top concentration
# From the text: National Center for Advancing Translational Sciences [NCATS]
# NIH Chemical Genomics Center [NCGC]
# U.S. Environmental Protection Agency [EPA]
# National Institutes of Environmental Health Sciences [NIEHS]
# National Toxicology Program [NTP]
# U.S. Food and Drug Administration [FDA]
# Transcription factors and their stimulated target gene expression play pivotal roles across many cellular processes including responses to environmental stimuli. Proper regulation of associated pathways is critical to maintain cell health and function. Constitutive activation of transcription factor pathways has been implicated in tumors as it may block cellular functions such as apoptosis and lead to invasion and metastasis. One important transcription factor that stimulates gene expression in response to cytokines, UV radiation, and other stimuli is nuclear factor-kappa B (NFkB). To measure activation of the NFkB pathway, the CellSensor NFkB-bla ME-180 cell line (Life Technologies, Carlsbad, CA) that stably expresses beta-lactamase reporter gene under the regulation of a NF-kB response element was used. This assay allows measurement of the NFkB pathway activity induced by compounds in a ME-180 cell line. This system quantitates NF-kB activity using a FRET-based assay system where beta-lactamase expression disrupts FRET, allowing for fluorescent measurement of activity. This cell line has been used to screen the Tox21 10K compound library and to identify compounds that induce the NFkB pathway activity.
# Tox21 Assay Protocol Summary:
# NFkB-bla ME-180 cells were dispensed at 2,000 cells/6 uL of assay medium per well into black wall/clear-bottom 1536-well plates using a Multidrop Combi (ThermoFisher Scientific, Waltham, MA) dispenser. After the assay plates were incubated at 37 C and 5% CO2 for an overnight, 23 nL of compounds dissolved in DMSO, positive controls or DMSO only was transferred to the assay plate by a Pintool station (Kalypsys, San Diego, CA). The assay plates were incubated at 37 C and 5% CO2 for 5 hr. One uL of LiveBLAzer B/G FRET substrate (Life Technologies) was added using a Flying Reagent Dispenser (Aurora Discovery, San Diego, CA) and the plates were incubated at room temperature for 1.5 hr. Fluorescence intensity (405 nm excitation, 460 nm and 530 nm emissions) was measured using an Envision plate reader (PerkinElmer, Shelton, CT).
# % is set by controls: 0 for no effect and ±100 for the full control effect.
row,Structure (SMILES),activation
1,CC1(CO)CN(c2ccccc2)NC1=O (stereo not given),-0.0571% (inactive)
2,COC(=O)C1CC(=O)C(C(=O)OC)CC1=O (stereo not given),0.23% [at 6.95 µM] (inactive)
3,CCCN1C[C@H](CSC)C[C@@H]2c3cccc4[nH]cc(c34)C[C@H]21,0.632% (inactive)
4,CC(=O)Nc1ccc(S(=O)(=O)Cl)cc1,0.0295% (inactive)
5,CC(C)(C)c1n[nH]c(=S)n(N)c1=O,-0.56% (inactive)
6,COc1ccc(Br)c(C)c1,0.194% [at 78.8 µM] (inactive)
7,CN1CCN(CC(=O)N2c3ccccc3C(=O)Nc3cccnc32)CC1,-0.0785% [at 6.95 µM] (inactive)
8,CCOC(=O)/C=C/c1ccccc1,0.0032% (inactive)
9,CCCCN,-0.433% (inactive)
10,CCCCCCN,-0.614% (inactive)
11,N#Cc1ccc(C(=O)O)cc1,-0.116% (inactive)
12,COC(=O)CCCCCCCC(=O)OC,0.132% (inactive)
13,C=COCCOCCOCCOC=C,-0.11% (inactive)
14,CC/C=C\CC1=C(C)CCC1=O,0.0785% (inactive)
15,CC(C)CCCC(C)(C)O,0.474% (inactive)
16,C[C@@H](O)[C@H]1C(=O)N2C(C(=O)O)=C(SCCN=CN)C[C@H]12,-0.295% (inactive)
17,CC(=O)Nc1ccc(S(=O)(=O)Nc2ccc([N+](=O)[O-])cc2)cc1,-0.148% (inactive)
18,Cc1ccc2ccc(Cl)cc2n1,0.578% (inactive)
19,O=C(O)Cc1cn(-c2ccccc2)nc1-c1ccc(Cl)cc1,1.64% (inactive)
20,CCCC(=O)C(C)=O,0.0111% (inactive)

row,Structure (SMILES),activation
1,O=C(Nc1ccc(Cl)c(Cl)c1)C1CC1,-0.241% (inactive)
2,CO[C@@H]1[C@@H](OC(N)=O)[C@@H](O)[C@H](Oc2ccc3c(O)c(NC(=O)c4ccc(O)c(CC=C(C)C)c4)c(=O)oc3c2C)OC1(C)C,-0.0494% (inactive)
3,CC(C)C(=O)OCCc1ccccc1,0.16% (inactive)
4,CCC(C)NC(N)=O (stereo not given),-0.0625% (inactive)
5,N[C@@H](CCC(=O)N[C@@H](CS)C(=O)NCC(=O)O)C(=O)O,-0.349% [at 28.5 µM] (inactive)
6,Brc1ccc(-c2ccccc2)cc1,0.257% (inactive)
7,CCCCNc1ccc(C(=O)OCCN(C)C)cc1,-0.143% (inactive)
8,CC(=O)c1sc(C)nc1C,-0.122% (inactive)
9,C=CCCCCCCCCCCCC,0.0267% (inactive)
10,CCCC/C=C/C=C\C=O,-0.933% (inactive)
11,OCCN(CCO)c1cccc(Cl)c1,-0.653% (inactive)
12,Cc1cccc2nccnc12,0.075% (inactive)
13,CCCCCCOc1ccccc1C(N)=O,-0.667% (inactive)
14,O=C(O)C(=O)Cc1ccccc1,0.0535% (inactive)
15,CCCCOCCOC(=O)COc1nc(Cl)c(Cl)cc1Cl,-0.452% (inactive)
16,COc1ccc(OC)c(Cl)c1,-0.279% (inactive)
17,CC(N)C(=O)OC(C)(C)Cc1ccc(Cl)cc1 (stereo not given),-0.113% (inactive)
18,O=C1O[C@@H]2[C@@H](O)[C@H](O)O[C@@H]2[C@H]1O,0.282% (inactive)
19,COc1cc(C(=S)N2CCOCC2)cc(OC)c1OC,0% (inactive)
20,Cc1cc(C(C)(C)C)c(O)c(C)c1CC1=NCCN1,-0.957% (inactive)
